From the supplement of paper PMC10849652
Of roughly 7,900 targets only a part is listed; those with a hit were picked by preference. About 0.6% of all pairs of compound and target were hits.

Tests used:
Assay in all cases: log2 fold change, soluble protein after heating vs DMSO (PISA); higher = thermal stabilisation; K562 cells, 10 uM, 30 min; active = over 0.2 and 3.5 SD of the protein, either way, in both replicates (recomputed)
[1] = compound: C1=CC=C(C=C1)[C@H](COC2=CC3=C(C=C2)NC(=O)N3)NC(=O)C4=CC=CN(C4=O)CC5=CC(=C(C=C5)F)F
In short: (§1)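 For each measurement, 10 μM compound was applied for 30 min to K562 cells at 2×10^6 cells/mL. Aliquots were heated for 3 min across 48°C-58°C, pooled, and extracted in PBS with 0.5% NP-40 at 4°C; the supernatant after 21,000xg for 90 min was soluble protein. This was quantified by TMTpro 16plex LC-MS/MS with channel sums equalised, and thermal stability was reported relative to control samples from duplicates, on a log2 fold-change scale.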

[2] = compound: CC1=C(SC2=C1C(=N[C@H](C3=NN=C(N32)C)CC(=O)N)C4=CC=C(C=C4)Cl)C
In short: as §1

[3] = compound: CC1=C2C(=CC=C1)N=C(N(C2=O)C3=CC=CC=C3C)CN4C=NC5=C(N=CN=C54)N
In short: as §1

[4] = compound: Cc1sc2c(c1C)C(c1ccc(Cl)cc1)=N[C@@H](CC(=O)OC(C)(C)C)c1nnc(C)n1-2
In short: as §1

[5] = compound: c1ccc([C@@H]2C[C@H]2NC2CCNCC2)cc1
In short: as §1

Measured: log2 fold change

SHCBP1 (UniProt Q8NEM2)
inactive: [1] 0.018 | [2] -0.176 | [3] 0.138 | [4] -0.089 | [5] -0.056

SDHAF2 (UniProt Q9NX18)
Chain of UniProt Q9NX18 (Q9NX18 whole entry, looked up): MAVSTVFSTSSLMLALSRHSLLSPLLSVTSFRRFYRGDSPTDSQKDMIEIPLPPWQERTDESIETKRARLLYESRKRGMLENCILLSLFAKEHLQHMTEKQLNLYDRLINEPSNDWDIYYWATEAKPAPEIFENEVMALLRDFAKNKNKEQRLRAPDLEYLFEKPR
inactive: [1] -0.02 | [2] 0.078 | [3] -0.013 | [4] -0.097 | [5] -0.096

ROCK1 (UniProt Q13464)
inactive: [1] -0.017 | [2] 0.027 | [3] 0.032 | [4] -0.018 | [5] -0.015

SCLT1 (UniProt Q96NL6)
Chain of UniProt Q96NL6 (Q96NL6 whole entry, looked up): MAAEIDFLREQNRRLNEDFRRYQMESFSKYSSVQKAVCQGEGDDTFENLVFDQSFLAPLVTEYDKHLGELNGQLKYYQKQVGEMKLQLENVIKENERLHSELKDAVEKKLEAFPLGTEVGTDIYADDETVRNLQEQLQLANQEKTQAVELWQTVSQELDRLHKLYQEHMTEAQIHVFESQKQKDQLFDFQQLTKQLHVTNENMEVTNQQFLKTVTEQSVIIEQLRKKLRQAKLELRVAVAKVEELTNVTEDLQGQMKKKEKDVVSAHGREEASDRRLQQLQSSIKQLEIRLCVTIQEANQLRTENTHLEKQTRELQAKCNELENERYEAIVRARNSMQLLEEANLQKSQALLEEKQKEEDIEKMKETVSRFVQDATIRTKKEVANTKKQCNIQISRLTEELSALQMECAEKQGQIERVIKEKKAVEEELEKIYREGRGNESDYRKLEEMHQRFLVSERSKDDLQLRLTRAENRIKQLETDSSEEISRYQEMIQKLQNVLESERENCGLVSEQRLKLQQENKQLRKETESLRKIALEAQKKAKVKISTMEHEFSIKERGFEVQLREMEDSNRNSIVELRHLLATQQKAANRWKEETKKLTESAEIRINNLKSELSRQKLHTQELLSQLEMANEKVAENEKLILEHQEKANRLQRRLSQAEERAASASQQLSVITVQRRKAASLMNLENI
inactive: [1] 0.078 | [2] 0.215 | [3] 0.222 | [4] 0.001 | [5] -0.039

RNF14 (UniProt Q9UBS8)
Chain of UniProt Q9UBS8 (Q9UBS8 whole entry, looked up): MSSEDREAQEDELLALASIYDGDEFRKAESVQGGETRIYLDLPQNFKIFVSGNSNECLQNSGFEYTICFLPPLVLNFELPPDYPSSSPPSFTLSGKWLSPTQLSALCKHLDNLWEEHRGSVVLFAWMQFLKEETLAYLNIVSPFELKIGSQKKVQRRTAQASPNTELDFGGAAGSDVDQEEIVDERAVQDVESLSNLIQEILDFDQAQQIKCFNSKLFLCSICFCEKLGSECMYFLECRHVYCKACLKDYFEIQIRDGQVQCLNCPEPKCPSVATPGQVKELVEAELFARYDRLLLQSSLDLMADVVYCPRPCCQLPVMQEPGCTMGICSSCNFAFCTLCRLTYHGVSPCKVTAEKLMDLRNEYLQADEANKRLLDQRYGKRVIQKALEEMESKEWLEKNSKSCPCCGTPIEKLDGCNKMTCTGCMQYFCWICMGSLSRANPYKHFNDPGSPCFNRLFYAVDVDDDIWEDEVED
inactive: [1] -0.031 | [2] -0.005 | [3] -0.048 | [4] -0.013 | [5] 0.03

RPS20 isoform 2 (UniProt P60866)
inactive: [1] -0.002 | [2] -0.114 | [3] -0.051 | [4] 0.059 | [5] 0

RAC3 (UniProt P60763)
inactive: [1] -0.006 | [2] 0.028 | [3] 0.029 | [4] -0.025 | [5] -0.147

SEC23A (UniProt Q15436)
Chain of UniProt Q15436 (Q15436 whole entry, looked up): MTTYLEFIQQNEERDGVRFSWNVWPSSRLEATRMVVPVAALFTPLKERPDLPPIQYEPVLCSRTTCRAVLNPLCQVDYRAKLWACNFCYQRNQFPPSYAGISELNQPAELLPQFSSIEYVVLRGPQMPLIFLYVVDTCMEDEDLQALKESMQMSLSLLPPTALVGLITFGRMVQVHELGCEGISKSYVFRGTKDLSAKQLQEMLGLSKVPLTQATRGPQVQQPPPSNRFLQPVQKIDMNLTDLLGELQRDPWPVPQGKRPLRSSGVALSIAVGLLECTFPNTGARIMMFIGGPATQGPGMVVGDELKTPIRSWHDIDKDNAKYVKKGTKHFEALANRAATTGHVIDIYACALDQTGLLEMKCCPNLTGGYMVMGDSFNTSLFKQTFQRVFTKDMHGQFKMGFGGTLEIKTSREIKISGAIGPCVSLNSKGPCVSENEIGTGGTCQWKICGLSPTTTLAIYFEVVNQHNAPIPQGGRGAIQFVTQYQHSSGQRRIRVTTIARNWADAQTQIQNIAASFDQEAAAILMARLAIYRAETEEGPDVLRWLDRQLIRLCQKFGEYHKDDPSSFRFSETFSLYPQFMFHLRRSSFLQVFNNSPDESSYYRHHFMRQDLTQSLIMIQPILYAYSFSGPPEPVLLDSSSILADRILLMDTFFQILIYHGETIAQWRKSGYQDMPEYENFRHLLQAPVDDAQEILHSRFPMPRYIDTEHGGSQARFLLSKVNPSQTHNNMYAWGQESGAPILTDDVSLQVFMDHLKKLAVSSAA
inactive: [1] 0.006 | [2] 0.052 | [3] 0.078 | [4] 0.027 | [5] 0.075

RPS14 (UniProt P62263)
inactive: [1] 0.041 | [2] -0.162 | [3] -0.238 | [4] 0.078 | [5] -0.036

SCG3 (UniProt Q8WXD2)
inactive: [1] 0.131 | [2] 0.034 | [3] 0.09 | [4] 0 | [5] 0.051

SCCPDH (UniProt Q8NBX0)
inactive: [1] -0.047 | [2] 0.087 | [3] 0.002 | [4] -0.003 | [5] -0.059

RAB3D (UniProt O95716)
inactive: [1] 0.023 | [2] -0.105 | [3] 0.007 | [4] -0.082 | [5] 0.201

RPS16 (UniProt P62249)
inactive: [1] 0.049 | [2] -0.149 | [3] -0.192 | [4] 0.043 | [5] -0.003

RALGPS2 (UniProt Q86X27)
Chain of UniProt Q86X27 (Q86X27 whole entry, looked up): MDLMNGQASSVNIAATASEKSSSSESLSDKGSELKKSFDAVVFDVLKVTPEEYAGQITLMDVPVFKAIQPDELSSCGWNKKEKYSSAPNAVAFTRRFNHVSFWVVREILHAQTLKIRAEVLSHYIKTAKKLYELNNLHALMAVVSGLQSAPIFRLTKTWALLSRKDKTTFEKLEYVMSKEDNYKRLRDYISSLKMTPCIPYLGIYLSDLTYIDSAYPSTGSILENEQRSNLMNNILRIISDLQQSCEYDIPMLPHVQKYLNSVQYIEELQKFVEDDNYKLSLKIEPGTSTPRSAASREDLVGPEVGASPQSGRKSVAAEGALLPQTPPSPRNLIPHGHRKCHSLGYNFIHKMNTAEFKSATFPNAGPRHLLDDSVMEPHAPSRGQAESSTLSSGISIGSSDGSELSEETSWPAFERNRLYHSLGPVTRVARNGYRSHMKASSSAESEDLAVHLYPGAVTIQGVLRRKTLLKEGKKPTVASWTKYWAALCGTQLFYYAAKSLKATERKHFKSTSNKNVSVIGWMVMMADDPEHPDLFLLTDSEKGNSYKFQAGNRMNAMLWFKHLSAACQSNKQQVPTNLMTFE
inactive: [1] -0.069 | [2] 0.073 | [3] -0.093 | [4] 0.116 | [5] -0.01

SASH1 (UniProt O94885)
inactive: [1] -0.044 | [2] 0.092 | [3] 0.037 | [4] -0.045 | [5] -0.161

RABGGTA (UniProt Q92696)
inactive: [1] -0.105 | [2] 0.084 | [3] 0.035 | [4] 0.014 | [5] -0.024

RRP12 (UniProt Q5JTH9)
inactive: [1] -0.015 | [2] -0.068 | [3] 0.045 | [4] 0.001 | [5] 0

RAB3GAP2 (UniProt Q9H2M9)
inactive: [1] -0.023 | [2] -0.07 | [3] 0.051 | [4] 0.04 | [5] 0.001

RPS3A (UniProt P61247)
inactive: [1] 0.053 | [2] -0.162 | [3] -0.139 | [4] 0.099 | [5] 0

SIDT2 isoform 2 (UniProt Q8NBJ9)
Chain of UniProt Q8NBJ9 (Q8NBJ9 whole entry, looked up): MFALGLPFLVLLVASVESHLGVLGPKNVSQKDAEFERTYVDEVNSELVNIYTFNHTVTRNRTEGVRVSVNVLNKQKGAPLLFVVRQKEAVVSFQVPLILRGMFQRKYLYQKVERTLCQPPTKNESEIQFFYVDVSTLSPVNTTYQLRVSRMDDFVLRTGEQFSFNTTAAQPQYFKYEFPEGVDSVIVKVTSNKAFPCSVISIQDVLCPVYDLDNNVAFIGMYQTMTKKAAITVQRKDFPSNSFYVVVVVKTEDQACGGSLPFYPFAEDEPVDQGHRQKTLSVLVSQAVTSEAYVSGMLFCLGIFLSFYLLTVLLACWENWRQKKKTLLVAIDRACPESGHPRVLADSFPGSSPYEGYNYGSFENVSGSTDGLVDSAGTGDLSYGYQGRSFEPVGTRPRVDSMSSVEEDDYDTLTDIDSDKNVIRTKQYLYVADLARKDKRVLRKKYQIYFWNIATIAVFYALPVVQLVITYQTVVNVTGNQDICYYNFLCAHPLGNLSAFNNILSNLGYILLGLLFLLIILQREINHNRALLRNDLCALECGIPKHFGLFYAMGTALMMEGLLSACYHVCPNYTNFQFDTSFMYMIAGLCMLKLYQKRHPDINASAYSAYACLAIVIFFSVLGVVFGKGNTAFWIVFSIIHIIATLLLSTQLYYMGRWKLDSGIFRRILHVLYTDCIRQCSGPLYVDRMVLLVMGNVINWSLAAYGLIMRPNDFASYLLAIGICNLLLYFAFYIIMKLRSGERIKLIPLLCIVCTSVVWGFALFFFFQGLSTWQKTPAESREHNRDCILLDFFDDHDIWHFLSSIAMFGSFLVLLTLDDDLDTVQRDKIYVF
inactive: [1] -0.005 | [2] -0.005 | [3] 0.018 | [4] -0.115 | [5] 0.088

RARS (UniProt P54136)
Chain of UniProt P54136 (P54136 whole entry, looked up): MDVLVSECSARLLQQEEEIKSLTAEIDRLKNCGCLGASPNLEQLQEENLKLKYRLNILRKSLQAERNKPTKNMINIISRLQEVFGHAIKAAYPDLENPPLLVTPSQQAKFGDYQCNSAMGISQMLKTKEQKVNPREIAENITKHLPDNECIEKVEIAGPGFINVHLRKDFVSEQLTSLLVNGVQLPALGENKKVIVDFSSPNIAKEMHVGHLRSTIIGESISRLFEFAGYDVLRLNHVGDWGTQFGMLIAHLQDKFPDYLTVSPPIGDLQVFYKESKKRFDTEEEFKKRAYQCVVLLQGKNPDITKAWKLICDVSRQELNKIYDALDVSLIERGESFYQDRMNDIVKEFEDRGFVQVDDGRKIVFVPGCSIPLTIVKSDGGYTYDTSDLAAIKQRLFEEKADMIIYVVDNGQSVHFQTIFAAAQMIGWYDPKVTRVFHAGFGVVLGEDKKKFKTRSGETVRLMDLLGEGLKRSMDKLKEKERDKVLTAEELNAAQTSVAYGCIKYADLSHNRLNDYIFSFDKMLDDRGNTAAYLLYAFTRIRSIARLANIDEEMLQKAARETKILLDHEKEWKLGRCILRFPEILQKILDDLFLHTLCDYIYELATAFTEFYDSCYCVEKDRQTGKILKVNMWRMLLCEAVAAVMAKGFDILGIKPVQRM
inactive: [1] -0.057 | [2] -0.081 | [3] -0.02 | [4] 0.169 | [5] 0.024

SKP1 (UniProt P63208)
Chain of UniProt P63208 (P63208 whole entry, looked up): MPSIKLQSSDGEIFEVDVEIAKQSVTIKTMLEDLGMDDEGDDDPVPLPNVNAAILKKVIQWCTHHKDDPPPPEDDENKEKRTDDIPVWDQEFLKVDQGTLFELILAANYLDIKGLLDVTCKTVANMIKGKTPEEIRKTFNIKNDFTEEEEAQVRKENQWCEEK
inactive: [1] -0.035 | [2] -0.008 | [3] 0 | [4] -0.036 | [5] -0.017

RB1CC1 (UniProt Q8TDY2)
inactive: [1] 0.198 | [2] 0.096 | [3] 0.032 | [4] 0.029 | [5] -0.063

SETD3 (UniProt Q86TU7)
Chain of UniProt Q86TU7 (Q86TU7 whole entry, looked up): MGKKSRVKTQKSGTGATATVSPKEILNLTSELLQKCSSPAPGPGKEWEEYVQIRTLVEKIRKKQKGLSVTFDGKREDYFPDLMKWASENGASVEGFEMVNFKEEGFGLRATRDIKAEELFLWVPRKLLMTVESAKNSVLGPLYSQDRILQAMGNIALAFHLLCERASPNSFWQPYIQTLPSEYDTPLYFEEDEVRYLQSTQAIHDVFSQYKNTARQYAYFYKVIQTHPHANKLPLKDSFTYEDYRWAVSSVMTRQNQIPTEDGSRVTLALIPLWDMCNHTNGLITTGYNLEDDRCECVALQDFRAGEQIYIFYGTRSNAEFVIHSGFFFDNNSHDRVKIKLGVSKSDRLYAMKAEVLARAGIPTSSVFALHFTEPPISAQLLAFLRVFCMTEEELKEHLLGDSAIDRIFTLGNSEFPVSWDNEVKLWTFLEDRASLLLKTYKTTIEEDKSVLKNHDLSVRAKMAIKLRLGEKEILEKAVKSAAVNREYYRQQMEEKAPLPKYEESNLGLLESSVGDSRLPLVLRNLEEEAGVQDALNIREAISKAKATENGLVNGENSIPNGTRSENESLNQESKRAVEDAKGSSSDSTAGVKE
inactive: [1] -0.017 | [2] 0.018 | [3] 0.061 | [4] 0.021 | [5] -0.005
